PubChem BioAssay

Target: Streptavidin (Streptomyces avidinii) (UniProt P22629)
Assay: compounds binding control protein streptavidin – biophysical, small-molecule microarray, 635/667 nm fluorescence, artefact control for SMM compound annotation, primary screen (AID 1147);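 note: signal reflects streptavidin binding to arrayed compounds as a control protein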
Conditions: higher = more signal

Sequence of Streptavidin (Streptomyces avidinii) (P22629 whole entry, looked up): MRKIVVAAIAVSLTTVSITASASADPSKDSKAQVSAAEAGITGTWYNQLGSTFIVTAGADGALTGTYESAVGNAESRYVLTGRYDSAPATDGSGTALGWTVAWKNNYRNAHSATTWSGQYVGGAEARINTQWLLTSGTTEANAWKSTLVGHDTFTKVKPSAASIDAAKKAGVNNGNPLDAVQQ

In order of rising composite z-score:
1. COc1ccc(CCNC(=O)[C@@]2(c3ccc([N+](=O)[O-])cc3)CC(=O)N(C(C)C)[C@@H]2c2ccc(CO)cc2)cc1  -0.698
2. O=C1c2ccccc2[C@](Cc2ccccc2I)(C(=O)NCc2ccccc2)[C@H](c2ccc(CO)cc2)N1Cc1ccccc1C(F)(F)F  -0.409
3. Cc1ccc(S[C@]2(C(=O)O)CC(=O)N(Cc3ccccc3)[C@@H]2c2ccc(CO)cc2)cc1  -0.185
4. CO[C@H]1COC(=O)[C@H](CCSC)NC(=O)CC=C[C@@H](C)COC(=O)[C@@H](OCc2ccccc2)C=C[C@@H]1C  -0.154
5. CCCCO[C@H]1C[C@H]2C(Br)=C[C@@]1(CO)C(=O)[C@]21CO1  -0.0819
6. CN1CCC(CCCO)=CC1C1CC1 (stereo unspecified)  -0.0672
7. COc1ccc([Si](C)(C)[C@H]2[C@H](CCO)O[C@@]3(C(=O)N(Cc4ccc(N5CCCCC5=O)cc4)c4ccccc43)[C@@H]2C)cc1  -0.0077
8. C=CCC(OC(C)=O)[C@@H]1[C@@H](N(Cc2ccc(-c3ccccc3)cc2)C(=O)c2ccc(C)cc2)c2cc(OCCCO)ccc2N1C(=O)c1ccc(-c2ccccc2)cc1 (stereo partly specified)  0.0598
9. CCCNC(=O)[C@@]1(Sc2ccc(C)cc2)CC(=O)N(Cc2ccccc2Cl)[C@@H]1c1ccc(CO)cc1  0.124
10. CO[C@]12C=C(Br)[C@@H](C[C@@H]1c1ccccc1)[C@@]1(CO1)C2=O  0.4
11. C[C@@H]1CC[C@H]2C(=O)N3[C@@H](CC[C@@H](C)[C@@H]3c3cccc(N4CCOCC4)c3)C(=O)N2[C@H]1c1cccc(N2CCOCC2)c1  0.766
12. C=CCC1=C[C@H]2[C@H]([C@@H]3C=C[C@]2(CC=C)C(=O)[C@]32CO2)[C@@]2(CO2)C1=O  0.843
13. C=CCc1cccc([C@@H]2[C@@H](C)CC[C@H]3C(=O)N4[C@H](c5cccc(CC=C)c5)[C@@H](C)CC[C@H]4C(=O)N23)c1  0.898
14. C=CCNC(=O)[C@H]1[C@@H]2C(=O)O[C@@H](c3ccccc3)[C@@H](c3ccccc3)N2[C@@H](c2ccccc2OCCO)[C@]12C(=O)N(C(=O)OCCOC)c1ccc(C#CCNC(N)=O)cc12  0.98
15. CC(=O)NCCCC[C@@H]1NC(=O)[C@@H]2C[C@H](C(=O)NCCCCCCN(C)C)[C@H](c3ccc(O)cc3)N2C1=O  1.24
16. O=C(NCc1ccccc1)[C@@]1(CCS(=O)(=O)c2ccccc2)COC(c2ccc(OCCCO)cc2)=N1  2
